In the supplement of paper PMC11732987, “Enantioselective OTUD7B fragment discovery through chemoproteomics screening and high-throughput optimisation” (Communications Chemistry, 2025):

Tests used:
Experiment in all cases: log2 ratio of Biotin-Ahx-Ub-VS probe labelling (fragment/DMSO); higher = less target engagement (more negative = stronger competition), active = hit call of the paper (q ≤ 0.05, log2 ratio ≤ -1)
Settings in all cases: compound concentration: 200 uM; treatment time: 3 h
USP16 = USP16 (UniProt Q9Y5T5)
Sequence of USP16 (Q9Y5T5 whole entry, looked up, the tested form may be a part): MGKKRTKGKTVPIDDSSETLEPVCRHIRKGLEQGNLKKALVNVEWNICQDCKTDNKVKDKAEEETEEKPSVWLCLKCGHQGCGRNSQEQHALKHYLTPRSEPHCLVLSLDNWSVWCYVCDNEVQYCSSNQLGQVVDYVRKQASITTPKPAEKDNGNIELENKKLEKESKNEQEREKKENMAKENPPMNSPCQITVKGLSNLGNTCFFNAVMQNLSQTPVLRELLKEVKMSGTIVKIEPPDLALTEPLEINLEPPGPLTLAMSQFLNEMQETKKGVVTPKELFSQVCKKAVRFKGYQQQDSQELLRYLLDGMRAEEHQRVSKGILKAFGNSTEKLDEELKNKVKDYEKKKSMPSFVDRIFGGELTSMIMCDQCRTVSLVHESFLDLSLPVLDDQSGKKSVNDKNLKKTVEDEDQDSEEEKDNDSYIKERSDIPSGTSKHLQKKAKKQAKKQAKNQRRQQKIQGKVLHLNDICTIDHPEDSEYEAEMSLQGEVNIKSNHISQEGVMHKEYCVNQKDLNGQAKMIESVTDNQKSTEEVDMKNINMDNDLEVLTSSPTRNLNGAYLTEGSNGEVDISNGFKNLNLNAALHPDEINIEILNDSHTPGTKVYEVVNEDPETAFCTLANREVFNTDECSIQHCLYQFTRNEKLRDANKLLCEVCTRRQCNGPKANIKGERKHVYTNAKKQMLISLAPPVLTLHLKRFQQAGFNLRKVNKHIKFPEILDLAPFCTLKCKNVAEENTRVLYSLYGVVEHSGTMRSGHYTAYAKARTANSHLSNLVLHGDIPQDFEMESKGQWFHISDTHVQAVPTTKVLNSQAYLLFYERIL
Summary of the method: (§1)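 Labelled DUBs from HEK293T lysate were NeutrAvidin-enriched, digested with LysC and trypsin, and run by diaPASEF LC-MS/MS. Before that, each 495 µg sample in Tris/CHAPS/IGEPAL buffer with protease inhibitors was treated in triplicate with fragment at 200 µM or vehicle for 3 h, then with Biotin-Ahx-Ub-VS at 0.5 µM final for 1 h. Values are average log2 ratios of fragment over vehicle by unpaired t-test, based on global-median-normalised Spectronaut label-free quantities from proteins with ≥2 unique peptides.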

USP19 = molecular target: T1, USP19 (UniProt O94966)
T1 sequence (whole entry): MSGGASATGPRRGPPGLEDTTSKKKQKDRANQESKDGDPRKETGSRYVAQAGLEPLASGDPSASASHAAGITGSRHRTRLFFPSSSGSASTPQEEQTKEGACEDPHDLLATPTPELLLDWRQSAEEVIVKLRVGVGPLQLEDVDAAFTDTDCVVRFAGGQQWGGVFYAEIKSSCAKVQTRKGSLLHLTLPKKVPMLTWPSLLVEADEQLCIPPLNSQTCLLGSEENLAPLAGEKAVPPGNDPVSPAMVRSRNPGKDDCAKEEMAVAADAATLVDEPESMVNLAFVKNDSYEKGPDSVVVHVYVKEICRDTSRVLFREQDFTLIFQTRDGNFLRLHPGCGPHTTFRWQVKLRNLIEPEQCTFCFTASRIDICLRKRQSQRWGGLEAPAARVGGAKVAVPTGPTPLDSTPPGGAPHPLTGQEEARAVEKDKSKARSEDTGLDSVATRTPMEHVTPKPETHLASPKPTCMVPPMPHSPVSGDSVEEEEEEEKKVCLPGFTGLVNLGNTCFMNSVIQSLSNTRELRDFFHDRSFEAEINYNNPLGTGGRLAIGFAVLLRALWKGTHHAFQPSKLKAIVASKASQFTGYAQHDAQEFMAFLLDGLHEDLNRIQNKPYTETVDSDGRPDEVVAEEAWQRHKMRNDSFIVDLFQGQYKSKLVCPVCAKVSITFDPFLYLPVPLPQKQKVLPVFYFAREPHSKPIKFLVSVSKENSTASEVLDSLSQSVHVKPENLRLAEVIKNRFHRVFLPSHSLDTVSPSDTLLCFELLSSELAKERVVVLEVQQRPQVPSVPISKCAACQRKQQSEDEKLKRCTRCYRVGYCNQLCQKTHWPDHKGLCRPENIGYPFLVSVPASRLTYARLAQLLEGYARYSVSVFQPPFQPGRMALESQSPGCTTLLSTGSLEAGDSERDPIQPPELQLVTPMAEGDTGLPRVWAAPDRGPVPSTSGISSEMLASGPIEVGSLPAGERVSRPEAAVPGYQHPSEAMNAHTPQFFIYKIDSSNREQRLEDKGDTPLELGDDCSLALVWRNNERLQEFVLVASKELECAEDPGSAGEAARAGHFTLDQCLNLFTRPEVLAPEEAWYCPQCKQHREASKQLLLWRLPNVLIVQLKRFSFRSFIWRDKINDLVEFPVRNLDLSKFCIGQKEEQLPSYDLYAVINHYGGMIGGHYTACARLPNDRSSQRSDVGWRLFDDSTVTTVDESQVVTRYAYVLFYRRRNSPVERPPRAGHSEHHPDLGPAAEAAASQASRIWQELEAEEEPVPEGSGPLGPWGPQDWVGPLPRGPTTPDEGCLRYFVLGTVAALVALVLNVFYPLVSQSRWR
Summary of the method: as §1

USP24 = USP24 (UniProt Q9UPU5)
Sequence of USP24 (Q9UPU5 whole entry): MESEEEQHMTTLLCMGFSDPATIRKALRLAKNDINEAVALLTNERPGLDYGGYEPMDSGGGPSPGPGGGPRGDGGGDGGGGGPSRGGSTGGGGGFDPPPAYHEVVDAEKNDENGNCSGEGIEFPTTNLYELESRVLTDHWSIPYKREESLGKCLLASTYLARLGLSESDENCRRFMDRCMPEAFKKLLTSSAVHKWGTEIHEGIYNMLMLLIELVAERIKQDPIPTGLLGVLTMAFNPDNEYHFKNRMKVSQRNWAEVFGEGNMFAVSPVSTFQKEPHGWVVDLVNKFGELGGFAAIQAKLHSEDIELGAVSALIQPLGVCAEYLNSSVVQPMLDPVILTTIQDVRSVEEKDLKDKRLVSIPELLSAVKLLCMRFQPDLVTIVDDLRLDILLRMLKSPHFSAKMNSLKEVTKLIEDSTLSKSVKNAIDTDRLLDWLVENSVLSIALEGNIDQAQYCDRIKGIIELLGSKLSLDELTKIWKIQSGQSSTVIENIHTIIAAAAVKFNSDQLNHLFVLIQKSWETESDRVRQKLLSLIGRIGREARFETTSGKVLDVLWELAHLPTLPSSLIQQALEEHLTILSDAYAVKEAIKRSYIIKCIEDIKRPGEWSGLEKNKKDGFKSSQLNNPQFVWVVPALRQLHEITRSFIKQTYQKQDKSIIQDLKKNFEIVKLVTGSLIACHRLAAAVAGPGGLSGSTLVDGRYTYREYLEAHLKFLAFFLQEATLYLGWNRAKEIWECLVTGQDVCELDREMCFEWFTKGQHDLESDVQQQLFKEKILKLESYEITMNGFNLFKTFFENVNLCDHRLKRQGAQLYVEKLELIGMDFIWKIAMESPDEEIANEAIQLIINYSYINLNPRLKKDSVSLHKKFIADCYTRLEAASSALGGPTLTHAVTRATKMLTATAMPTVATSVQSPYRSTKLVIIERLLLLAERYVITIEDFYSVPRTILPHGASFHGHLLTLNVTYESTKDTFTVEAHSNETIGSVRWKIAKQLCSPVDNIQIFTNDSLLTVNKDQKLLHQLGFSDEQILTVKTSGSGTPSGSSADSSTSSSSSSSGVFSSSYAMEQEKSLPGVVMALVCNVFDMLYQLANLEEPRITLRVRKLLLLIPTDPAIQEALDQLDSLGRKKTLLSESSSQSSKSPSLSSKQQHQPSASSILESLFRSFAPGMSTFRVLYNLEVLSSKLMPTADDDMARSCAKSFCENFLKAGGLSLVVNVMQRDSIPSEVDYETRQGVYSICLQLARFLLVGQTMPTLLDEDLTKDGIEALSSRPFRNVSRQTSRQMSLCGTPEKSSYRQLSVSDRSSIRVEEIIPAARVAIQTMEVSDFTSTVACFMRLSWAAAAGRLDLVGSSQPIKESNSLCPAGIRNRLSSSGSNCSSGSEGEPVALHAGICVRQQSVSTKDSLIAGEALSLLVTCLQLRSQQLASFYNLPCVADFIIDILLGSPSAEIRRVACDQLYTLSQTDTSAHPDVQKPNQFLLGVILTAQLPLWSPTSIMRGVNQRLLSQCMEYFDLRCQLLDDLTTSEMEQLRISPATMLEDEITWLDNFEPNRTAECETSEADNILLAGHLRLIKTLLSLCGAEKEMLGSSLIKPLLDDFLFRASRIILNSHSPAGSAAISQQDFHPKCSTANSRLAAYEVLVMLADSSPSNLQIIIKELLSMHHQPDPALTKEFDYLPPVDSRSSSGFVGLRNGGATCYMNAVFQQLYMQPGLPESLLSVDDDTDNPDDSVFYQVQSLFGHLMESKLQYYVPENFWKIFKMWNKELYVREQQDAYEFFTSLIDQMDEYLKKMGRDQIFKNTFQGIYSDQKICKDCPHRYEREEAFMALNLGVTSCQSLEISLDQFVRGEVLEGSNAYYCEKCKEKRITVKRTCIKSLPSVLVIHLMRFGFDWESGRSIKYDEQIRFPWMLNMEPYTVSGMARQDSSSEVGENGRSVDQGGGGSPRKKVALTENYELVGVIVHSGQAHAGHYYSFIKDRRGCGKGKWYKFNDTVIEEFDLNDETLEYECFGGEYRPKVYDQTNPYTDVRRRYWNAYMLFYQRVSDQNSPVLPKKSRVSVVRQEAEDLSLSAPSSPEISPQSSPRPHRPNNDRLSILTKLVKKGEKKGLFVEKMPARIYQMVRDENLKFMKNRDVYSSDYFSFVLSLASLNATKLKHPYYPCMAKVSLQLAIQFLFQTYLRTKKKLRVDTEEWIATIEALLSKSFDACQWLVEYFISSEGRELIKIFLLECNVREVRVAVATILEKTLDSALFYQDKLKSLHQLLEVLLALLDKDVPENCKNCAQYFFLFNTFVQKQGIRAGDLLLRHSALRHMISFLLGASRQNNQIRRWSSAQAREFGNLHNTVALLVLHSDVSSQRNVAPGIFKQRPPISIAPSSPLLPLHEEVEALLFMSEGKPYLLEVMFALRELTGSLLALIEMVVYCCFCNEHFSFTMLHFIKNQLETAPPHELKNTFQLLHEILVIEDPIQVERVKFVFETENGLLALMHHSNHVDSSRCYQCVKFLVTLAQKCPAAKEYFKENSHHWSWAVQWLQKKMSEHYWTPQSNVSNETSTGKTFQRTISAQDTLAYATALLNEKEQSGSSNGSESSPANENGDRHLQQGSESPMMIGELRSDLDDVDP
Summary of the method: as §1

USP25 = molecular target: T2, USP25 (UniProt Q9UHP3)
T2 sequence (whole entry): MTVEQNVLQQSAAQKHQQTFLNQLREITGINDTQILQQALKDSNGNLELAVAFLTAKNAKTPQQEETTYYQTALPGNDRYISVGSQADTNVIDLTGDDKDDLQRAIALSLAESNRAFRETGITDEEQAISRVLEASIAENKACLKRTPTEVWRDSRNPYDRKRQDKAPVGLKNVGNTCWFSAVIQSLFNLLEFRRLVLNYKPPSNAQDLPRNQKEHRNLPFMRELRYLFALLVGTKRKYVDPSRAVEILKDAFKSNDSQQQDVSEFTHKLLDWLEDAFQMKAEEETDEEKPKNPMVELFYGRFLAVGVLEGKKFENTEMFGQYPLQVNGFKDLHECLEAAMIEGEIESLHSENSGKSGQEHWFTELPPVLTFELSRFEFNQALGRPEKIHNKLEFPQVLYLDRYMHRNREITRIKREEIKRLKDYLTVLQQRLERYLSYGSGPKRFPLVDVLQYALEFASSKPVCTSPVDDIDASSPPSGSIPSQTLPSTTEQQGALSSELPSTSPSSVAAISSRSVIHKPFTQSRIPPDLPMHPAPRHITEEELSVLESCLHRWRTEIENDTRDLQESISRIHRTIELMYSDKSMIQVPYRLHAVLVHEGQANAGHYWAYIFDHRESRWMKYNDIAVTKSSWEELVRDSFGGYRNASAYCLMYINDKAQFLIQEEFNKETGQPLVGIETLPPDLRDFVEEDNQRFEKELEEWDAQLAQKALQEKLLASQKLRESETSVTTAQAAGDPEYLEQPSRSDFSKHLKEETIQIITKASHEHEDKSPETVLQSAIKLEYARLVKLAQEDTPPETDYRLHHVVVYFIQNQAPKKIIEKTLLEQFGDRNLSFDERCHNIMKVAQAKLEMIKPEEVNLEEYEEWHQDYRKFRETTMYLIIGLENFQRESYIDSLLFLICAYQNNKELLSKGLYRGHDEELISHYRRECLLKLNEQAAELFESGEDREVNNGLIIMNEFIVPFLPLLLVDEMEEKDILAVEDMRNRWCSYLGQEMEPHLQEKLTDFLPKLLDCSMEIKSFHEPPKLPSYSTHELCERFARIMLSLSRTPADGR
Summary of the method: as §1

USP28 = molecular target: T3, USP28 (UniProt Q96RU2)
T3 sequence (whole entry): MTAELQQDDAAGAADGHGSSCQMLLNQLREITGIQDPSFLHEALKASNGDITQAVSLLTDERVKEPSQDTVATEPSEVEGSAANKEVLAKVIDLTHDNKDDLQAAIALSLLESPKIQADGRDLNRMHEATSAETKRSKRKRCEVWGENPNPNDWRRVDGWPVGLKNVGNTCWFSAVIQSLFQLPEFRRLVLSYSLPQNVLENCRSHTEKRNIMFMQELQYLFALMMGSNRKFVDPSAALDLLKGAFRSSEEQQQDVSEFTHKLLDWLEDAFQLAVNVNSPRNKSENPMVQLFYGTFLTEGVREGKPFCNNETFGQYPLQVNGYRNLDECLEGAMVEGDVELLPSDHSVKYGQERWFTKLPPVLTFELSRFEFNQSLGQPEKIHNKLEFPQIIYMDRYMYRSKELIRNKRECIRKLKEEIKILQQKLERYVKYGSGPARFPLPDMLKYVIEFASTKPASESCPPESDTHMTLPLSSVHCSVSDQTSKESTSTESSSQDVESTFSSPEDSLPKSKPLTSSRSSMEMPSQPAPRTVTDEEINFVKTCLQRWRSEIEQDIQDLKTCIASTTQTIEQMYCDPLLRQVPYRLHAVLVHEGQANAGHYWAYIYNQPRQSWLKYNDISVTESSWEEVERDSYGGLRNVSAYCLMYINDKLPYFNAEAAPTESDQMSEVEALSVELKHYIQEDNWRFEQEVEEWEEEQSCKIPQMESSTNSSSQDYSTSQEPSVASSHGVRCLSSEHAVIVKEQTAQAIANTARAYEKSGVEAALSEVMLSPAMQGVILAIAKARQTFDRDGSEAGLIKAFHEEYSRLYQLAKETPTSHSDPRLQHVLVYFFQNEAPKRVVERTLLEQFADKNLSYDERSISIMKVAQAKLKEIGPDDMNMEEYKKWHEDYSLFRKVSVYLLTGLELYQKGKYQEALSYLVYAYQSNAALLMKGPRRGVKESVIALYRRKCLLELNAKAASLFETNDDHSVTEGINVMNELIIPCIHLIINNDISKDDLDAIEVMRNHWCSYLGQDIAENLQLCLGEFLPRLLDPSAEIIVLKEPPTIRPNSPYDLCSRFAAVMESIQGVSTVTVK
Summary of the method: as §1

Measured: log2 ratio of Biotin-Ahx-Ub-VS probe labelling

Cl.Cn1ncc2c1CC(NC(=O)CCl)CC2 (stereo not given)
inactive: USP16 -0.62 | USP19 0.0381 | USP24 0.0406 | USP25 -0.321 | USP28 -0.758
